# Test results reported in ChEMBL document CHEMBL3988442, “University of Dundee, Small-Polar-MMV Screening Library” (2021).
# For some of these results: Entries with a potency or affinity are not part of this list.
# Columns and labels:
# Parameters in all cases: scale not given: direction of the effect not stated beside the values
# [1] = target: Protein translocase subunit SecA (Escherichia coli (strain K12)) (UniProt P10408); assay: Assay to Identify E. coli SecA ATPase Inhibitors; format: functional; conditions: 30 µM
# Sequence of Protein translocase subunit SecA (Escherichia coli (strain K12)) (P10408 whole entry): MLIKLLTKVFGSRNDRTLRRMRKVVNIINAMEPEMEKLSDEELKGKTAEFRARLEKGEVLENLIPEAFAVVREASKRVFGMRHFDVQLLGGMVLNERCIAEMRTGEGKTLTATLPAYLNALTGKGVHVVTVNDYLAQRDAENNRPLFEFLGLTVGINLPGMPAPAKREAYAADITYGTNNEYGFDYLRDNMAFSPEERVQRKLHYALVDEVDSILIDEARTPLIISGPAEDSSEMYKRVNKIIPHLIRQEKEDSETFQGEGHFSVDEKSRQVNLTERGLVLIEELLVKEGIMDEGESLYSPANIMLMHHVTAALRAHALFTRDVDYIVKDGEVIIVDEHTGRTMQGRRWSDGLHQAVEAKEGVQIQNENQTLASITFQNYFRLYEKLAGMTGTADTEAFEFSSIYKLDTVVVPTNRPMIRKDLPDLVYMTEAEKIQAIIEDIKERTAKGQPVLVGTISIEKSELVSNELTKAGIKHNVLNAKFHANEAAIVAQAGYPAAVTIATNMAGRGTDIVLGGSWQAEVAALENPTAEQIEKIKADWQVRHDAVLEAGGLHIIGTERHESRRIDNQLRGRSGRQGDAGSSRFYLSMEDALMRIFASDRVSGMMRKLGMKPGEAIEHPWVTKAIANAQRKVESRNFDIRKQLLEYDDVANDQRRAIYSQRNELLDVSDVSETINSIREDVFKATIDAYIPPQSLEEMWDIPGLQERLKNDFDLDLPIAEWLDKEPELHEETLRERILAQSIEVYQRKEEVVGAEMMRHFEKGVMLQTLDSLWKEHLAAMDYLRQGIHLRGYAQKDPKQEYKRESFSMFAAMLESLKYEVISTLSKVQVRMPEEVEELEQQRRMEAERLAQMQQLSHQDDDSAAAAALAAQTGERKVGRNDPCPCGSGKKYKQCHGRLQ
# [2] = target: T1, Ubiquitin-activating enzyme e1, putative (Leishmania donovani (strain BPK282A1)) (UniProt E9BSI1); assay: Leishmania donovani Ubiquitin Activating Enzyme (LdE1); format: functional; conditions: 30 µM
# T1 sequence (whole entry): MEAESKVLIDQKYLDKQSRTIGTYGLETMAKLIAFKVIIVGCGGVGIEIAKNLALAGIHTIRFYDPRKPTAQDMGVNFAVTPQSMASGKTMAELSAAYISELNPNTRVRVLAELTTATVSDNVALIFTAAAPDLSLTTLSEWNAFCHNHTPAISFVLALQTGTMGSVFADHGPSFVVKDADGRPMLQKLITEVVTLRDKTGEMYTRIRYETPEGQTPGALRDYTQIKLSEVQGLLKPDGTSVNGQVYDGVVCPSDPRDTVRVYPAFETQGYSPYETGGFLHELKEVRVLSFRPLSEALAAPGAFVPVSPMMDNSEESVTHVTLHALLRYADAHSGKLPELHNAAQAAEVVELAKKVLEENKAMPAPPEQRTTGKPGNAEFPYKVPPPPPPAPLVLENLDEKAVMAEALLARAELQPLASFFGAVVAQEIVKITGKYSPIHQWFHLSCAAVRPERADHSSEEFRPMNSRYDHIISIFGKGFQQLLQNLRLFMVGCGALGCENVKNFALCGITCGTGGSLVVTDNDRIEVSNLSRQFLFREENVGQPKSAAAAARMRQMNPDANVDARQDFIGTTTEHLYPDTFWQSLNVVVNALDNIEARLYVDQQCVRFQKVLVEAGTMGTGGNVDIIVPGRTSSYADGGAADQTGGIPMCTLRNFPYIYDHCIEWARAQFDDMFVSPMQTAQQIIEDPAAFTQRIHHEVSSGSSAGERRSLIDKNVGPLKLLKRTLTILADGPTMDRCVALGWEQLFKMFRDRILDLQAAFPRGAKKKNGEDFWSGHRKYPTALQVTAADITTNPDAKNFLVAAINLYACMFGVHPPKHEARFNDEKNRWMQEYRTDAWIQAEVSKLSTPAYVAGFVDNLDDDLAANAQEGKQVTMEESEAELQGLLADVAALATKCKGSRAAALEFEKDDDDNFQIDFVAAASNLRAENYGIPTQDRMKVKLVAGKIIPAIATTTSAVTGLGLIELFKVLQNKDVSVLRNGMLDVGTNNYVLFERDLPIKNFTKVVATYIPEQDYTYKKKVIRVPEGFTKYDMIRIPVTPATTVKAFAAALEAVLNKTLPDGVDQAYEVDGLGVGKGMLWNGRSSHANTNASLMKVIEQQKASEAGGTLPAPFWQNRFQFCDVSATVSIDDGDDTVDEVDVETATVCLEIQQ
# [3] = target: AMP-activated protein kinase, AMPK (Homo sapiens) (UniProt P54646+O43741+P54619+Q9UGJ0+Q9Y478+Q13131+Q9UGI9); assay: AMP-dependent Kinase enzyme assay. An in vitro enzyme assay that detects ADP turnover that is directly proportional to AMPK activity. This uses naive AMPK that is activated during the assay with MK-8722; format: functional; conditions: 30 µM
# [4] = target: Sialic acid-binding Ig-like lectin 9 (Homo sapiens) (UniProt Q9Y336); assay: Hs-Siglec9 ALPHAscreen SOP 20170721; conditions: 10 µM
# Sequence of Sialic acid-binding Ig-like lectin 9 (Homo sapiens) (Q9Y336 whole entry): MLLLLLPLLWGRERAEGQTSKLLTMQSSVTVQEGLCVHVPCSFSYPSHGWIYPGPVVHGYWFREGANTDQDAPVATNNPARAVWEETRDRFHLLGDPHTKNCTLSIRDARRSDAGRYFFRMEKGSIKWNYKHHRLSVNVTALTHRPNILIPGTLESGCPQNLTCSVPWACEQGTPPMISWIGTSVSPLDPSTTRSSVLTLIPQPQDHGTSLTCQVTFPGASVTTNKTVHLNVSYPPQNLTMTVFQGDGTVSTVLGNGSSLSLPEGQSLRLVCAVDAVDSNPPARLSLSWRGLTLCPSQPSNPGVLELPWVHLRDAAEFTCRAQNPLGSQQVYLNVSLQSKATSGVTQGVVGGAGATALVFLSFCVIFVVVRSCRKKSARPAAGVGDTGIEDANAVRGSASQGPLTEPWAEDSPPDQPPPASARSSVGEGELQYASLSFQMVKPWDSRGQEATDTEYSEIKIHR
# Trypanosoma cruzi = assay: Trypanosoma cruzi phosphomannomutase and mannose-1-phosphate guanylyltransferase assay; format: functional; conditions: 10 µM
# [5] = target: T2, Arginase-2, mitochondrial (Homo sapiens) (UniProt P78540); assay: in vitro enzyme assay to detect the production of urea directly proportional to the activity of Arginase II; format: functional; conditions: 33.3 µM; note: in the data most compounds retested in dose-response had high values
# T2 sequence (whole entry): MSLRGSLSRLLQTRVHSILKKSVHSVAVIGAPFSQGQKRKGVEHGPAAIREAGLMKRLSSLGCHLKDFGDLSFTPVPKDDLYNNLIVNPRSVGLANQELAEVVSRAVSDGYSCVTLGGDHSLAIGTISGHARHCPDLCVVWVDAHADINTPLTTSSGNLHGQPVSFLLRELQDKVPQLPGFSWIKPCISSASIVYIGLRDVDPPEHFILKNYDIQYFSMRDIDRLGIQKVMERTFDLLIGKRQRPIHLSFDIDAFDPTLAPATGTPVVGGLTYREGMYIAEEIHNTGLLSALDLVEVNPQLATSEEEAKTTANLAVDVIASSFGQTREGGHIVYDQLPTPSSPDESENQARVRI
# [6] = target: T3, Proteasome subunit beta (Trypanosoma cruzi) (UniProt O96673); assay: Trypanosoma cruzi proteasome chymotrypsin-like activity (TcProtChymo) assay.; note: in the data most compounds retested in dose-response had high values; format: functional; conditions: 9.37 µM
# T3 sequence (whole entry): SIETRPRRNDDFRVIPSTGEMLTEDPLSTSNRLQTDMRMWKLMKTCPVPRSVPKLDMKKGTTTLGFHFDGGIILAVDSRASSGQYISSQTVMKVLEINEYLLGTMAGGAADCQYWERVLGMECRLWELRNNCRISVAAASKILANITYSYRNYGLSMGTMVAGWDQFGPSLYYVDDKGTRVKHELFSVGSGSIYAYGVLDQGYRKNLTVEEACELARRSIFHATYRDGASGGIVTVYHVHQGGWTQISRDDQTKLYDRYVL
# Homo sapiens = species on record: Homo sapiens; assay: To identify inhibition of the IFN signalling (Jak-Stat) pathway via expression of an eGFP reporter gene under the control of an IFN-stimulated response element (ISRE) containing MxA promoter.; format: functional; conditions: 30 µM
# [7] = target: T4, Tyrosyl-tRNA synthetase, putative (Trypanosoma cruzi (strain CL Brener)) (UniProt Q4DSP6); assay: Trypanosoma cruzi tyrosyl tRNA synthetase (TcYRS) _High Tyrosine SOP; format: functional; conditions: 30 µM; note: in the data most compounds retested in dose-response had high values
# T4 sequence (whole entry): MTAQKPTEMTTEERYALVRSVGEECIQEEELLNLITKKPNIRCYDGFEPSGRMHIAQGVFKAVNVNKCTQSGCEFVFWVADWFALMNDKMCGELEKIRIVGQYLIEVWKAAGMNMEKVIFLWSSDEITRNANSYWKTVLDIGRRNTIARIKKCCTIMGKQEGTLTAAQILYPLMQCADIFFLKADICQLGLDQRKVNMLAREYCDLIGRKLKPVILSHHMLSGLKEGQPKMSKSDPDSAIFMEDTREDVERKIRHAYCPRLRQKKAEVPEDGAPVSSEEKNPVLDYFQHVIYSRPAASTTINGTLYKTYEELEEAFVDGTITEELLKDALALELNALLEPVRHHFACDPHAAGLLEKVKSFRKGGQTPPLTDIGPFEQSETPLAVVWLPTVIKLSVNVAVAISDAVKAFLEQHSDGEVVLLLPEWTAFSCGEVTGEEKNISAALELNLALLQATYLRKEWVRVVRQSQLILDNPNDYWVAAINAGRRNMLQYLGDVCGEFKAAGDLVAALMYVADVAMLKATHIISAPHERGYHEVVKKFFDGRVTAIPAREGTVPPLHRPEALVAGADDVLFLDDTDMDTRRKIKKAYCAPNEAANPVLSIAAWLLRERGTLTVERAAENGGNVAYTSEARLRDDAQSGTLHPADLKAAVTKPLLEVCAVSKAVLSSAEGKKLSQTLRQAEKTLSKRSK
# [8] = target: T4, Tyrosyl-tRNA synthetase, putative (Trypanosoma cruzi (strain CL Brener)); assay: Trypanosoma cruzi tyrosyl tRNA synthetase (TcYRS) SOP; format: functional; conditions: 30 µM
# [9] = target: Chromo domain-containing protein 1 (Saccharomyces cerevisiae (strain ATCC 204508 / S288c) (Baker's yeast)) (UniProt P32657); assay: ScCHD-1 Enzyme Inhibition Assay; format: functional; conditions: 30 µM; note: in the data most compounds retested in dose-response had high values
# Sequence of Chromo domain-containing protein 1 (Saccharomyces cerevisiae (strain ATCC 204508 / S288c) (Baker's yeast)) (P32657 whole entry, the tested form may be a part): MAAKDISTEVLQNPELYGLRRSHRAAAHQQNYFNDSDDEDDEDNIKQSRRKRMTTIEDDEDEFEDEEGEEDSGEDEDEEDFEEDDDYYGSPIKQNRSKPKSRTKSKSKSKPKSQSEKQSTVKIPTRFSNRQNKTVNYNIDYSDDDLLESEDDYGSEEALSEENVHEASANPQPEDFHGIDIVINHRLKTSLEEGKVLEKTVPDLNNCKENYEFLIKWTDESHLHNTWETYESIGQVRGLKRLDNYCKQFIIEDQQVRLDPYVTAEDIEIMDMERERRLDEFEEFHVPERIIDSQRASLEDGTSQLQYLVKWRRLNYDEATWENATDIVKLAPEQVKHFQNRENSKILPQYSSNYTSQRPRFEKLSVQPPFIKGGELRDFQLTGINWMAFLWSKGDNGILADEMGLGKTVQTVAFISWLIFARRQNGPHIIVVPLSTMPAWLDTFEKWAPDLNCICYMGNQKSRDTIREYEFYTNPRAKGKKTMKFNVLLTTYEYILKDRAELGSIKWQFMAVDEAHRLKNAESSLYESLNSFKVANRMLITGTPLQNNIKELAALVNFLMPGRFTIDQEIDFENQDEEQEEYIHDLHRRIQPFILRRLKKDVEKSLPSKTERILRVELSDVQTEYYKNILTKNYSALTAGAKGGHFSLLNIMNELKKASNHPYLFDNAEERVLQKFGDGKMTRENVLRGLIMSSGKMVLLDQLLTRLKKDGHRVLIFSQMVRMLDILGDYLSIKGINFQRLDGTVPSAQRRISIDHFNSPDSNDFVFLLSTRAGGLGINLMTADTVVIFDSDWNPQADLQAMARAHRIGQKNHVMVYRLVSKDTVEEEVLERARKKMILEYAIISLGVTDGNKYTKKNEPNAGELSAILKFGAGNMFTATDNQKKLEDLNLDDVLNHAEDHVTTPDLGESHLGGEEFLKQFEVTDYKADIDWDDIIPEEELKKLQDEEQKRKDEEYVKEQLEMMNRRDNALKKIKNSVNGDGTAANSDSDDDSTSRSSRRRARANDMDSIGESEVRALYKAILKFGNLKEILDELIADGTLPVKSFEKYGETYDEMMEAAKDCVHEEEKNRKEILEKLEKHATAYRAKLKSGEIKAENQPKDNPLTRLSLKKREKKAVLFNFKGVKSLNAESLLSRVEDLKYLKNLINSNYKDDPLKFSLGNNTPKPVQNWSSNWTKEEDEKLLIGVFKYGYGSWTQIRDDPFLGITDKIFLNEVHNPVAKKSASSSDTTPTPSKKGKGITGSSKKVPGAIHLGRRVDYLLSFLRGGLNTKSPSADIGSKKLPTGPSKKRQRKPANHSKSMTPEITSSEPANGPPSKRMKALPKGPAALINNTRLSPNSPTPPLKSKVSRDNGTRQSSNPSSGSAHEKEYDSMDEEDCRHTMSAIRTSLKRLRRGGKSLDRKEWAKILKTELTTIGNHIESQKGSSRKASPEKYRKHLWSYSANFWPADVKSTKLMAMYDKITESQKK
Structure (SMILES),Percent Effect [1] [%],Percent Effect [2] [%],Percent Effect [3] [%],Percent Effect [4] [%],Percent Effect (Trypanosoma cruzi) [%],Percent Effect [5] [%],Percent Effect [6] [%],Percent Effect (Homo sapiens) [%],Percent Effect [7] [%],Percent Effect [8] [%],Percent Effect [9] [%]
O=C(CCc1ccccn1)N1CCc2cc(Cl)cc(Cl)c2C1,-0.0645,7.79,5.1,1.57,-9.34,-17.9,15,47.7,-1.07,-3.7,-2.98
Cc1ccc(C(CNCc2cnn(C(C)C)c2)N2CCOCC2)s1 (configuration not stated),-3.15,-2.7,-0.219,-2.96,-0.391,-2.5,11.1,-8.39,4.95,1.22,-6.03
O=C(NCc1ccccn1)[C@H]1COC[C@H]2CN(Cc3ccoc3)C[C@H]21,-2.43,2.7,6.89,-1.93,-6.16,2.87,20.3,-4.49,5.41,7.69,-5.52
CCc1ncc(CN(C)C(=O)Nc2cccnc2N2CCCC2)s1,-6.28,13.2,-27.9,8.15,7.38,1.8,10.4,-11.4,5.42,13.6,-1.2
CC(C)c1ccc(CN2CCC3(CCCN(c4nncs4)C3)C2)cc1 (configuration not stated),-5.12,2.7,-2.41,37.5,9.87,-1.74,1.97,-25,4.3,13.6,-4.2
Cc1cc(C(=O)N2CCC(c3nccn3Cc3ccncc3)CC2)no1,-4.98,8.22,5.77,-7.08,-0.979,5.46,12.6,7.62,8.6,15,-1.03
Cn1cc(CNC2CCCN(Cc3noc(C4CC4)n3)C2)cn1 (configuration not stated),-1.45,13.2,1.88,-6.33,-4.51,5.75,18.7,28.1,2.45,12.2,-11.8
CN1CC(=O)N(c2cccnc2)CC12CCN(C(=O)c1cccnc1)C2 (configuration not stated),1.61,10.7,11,-7.78,-3.09,-53.9,14.5,2.71,6.25,10,-5.77
CN(C)c1ncnc2c1CCN(CC1CCCC1)CC2,-3.48,5.41,5.95,-2.79,-3.81,-4.14,15.1,-8.91,4.32,15.4,1.8
CCc1nc(CNC(=O)Nc2ccc(C(=O)NC)cc2C)cs1,-5.84,16,-2.78,18.6,8.28,6.25,4.88,11.9,4.92,11.1,-7.82
Cc1nnc2n1CCN(Cc1ncc(-c3ccc(Cl)cc3)o1)C2,-5,-18.4,8.78,14.6,3.38,2.3,-0.167,7.71,5.39,7.32,-5.79
CNc1nc2c(s1)C(c1c(Cl)cccc1Cl)CC(=O)N2 (configuration not stated),2.52,5.26,-467,4.3,0.682,0,17,4.23,-10.6,-10.4,-2.54
Cc1cccc(CNC2CCCc3c2cnn3C)c1 (configuration not stated),2.29,-5.41,-6.19,5.27,5.38,0,3.6,-2.08,0.493,6.17,-2
CCc1ccc(C2CCCCCN2Cc2nc(CCOC)no2)o1 (configuration not stated),-1.49,2.6,3.4,5.24,3.05,-9.65,16.5,19.7,-14,-18.5,-9.18
COc1ccc(Cl)cc1NCC(=O)NCCc1ccccn1,-3.56,-5.41,-7.1,3.7,-7.64,0.401,1.62,20.4,0.493,1.24,0.208
Cc1ccc(C(=O)N2CCn3cc(CN4CCCCC4)nc3C2)o1,-1.62,-2.6,0.425,-11.1,-1.48,21.3,5.57,1.99,-4.23,-6.41,8.37
O=C(c1cc(=O)[nH]c(=O)[nH]1)N1CCCCC1c1nc2cc(F)ccc2[nH]1 (configuration not stated),-4.1,1.39,2.15,-1.84,1.07,3.97,6.14,-12.1,3.16,7.69,-2.87
